# PubChem BioAssay (NCATS)
# Where “and” joins values, the source holds several entries; their conditions need not be identical. Equal entries are not always repeated. Results filed as inconclusive are left out. Entries that show only a call come without a potency. More than one record can exist for a structure, and the calls need not agree. Calls of active or inactive are those of the source. Unless noted, calls come from the whole dose curve; as a rule, active = well fitted curve in the direction sought with a large enough effect; inconclusive = small, poorly fitted or top-dose-only effect, or another doubt; inactive = no such curve, though single readings can be large; an effect the other way counts as inactive or inconclusive.
# Experiments:
# [1] = NCATS anti-infectives library activity on HEK293 viability as a counter-qHTS vs the C. elegans viability qHTS (AID 1745854)
# Procedure, shortened: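 HEK293 cells, 1500 per well, exposed 24 hr at 37C in 5% CO2 to compounds in a 1:5 titration, up to 41.7 uM final. Viability read as CellTiter-Glo luminescence after 10 min at room temperature.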
# [2] = NCATS anti-infectives library activity on the primary C. elegans qHTS viability assay (AID 1745855; calls by dose curve)
# Procedure, shortened: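 Viability is taken from GFP fluorescence of PE254-GFP-FLuc C. elegans imaged by laser cytometry over 7 days. Ten L1 worms per well grow at 21 °C on TOP10 E. coli capsules with titrated compound; levamisole marks toxicity.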
# [3] = biological target: Glutathione peroxidase 1 (Homo sapiens) (UniProt P07203); assay: Primary qHTS Assay for Inhibitors of Recombinant Selenoprotein Glutathione Peroxidase 1 (GPX1) (AID 1845191); note: nearly all actives have a fitted effect of over 65% in size
# Procedure, shortened: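 GR-coupled assay: compounds preincubated 30 min at room temperature with GPX1, then reaction started with CHP; final 10 nM GPX1, 1 mM GSH, 0.5 mM CHP, 0.5 mM NADPH, 100 nM GR, 0.01% BSA, pH 7.5 Tris buffer. NADPH fluorescence (340/450 nm) read at 0 and 15 min.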
# [4] = biological target: Phospholipid hydroperoxide glutathione peroxidase GPX4 (Homo sapiens) (UniProt P36969); assay: Primary qHTS Assay for Inhibitors of Recombinant Selenoprotein Glutathione Peroxidase 4 (GPX4) (AID 1845192); note: nearly all actives have a fitted effect of over 65% in size; note: potency is the fitted concentration of half-maximal effect
# Procedure, shortened: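 GR-coupled assay: recombinant GPX4 preincubated 30 min with compound at room temperature; final 200 nM GPX4, 1 mM GSH, 0.5 mM cumene hydroperoxide, 0.5 mM NADPH, 100 nM GR, 0.01% BSA, pH 7.5 Tris. NADPH fluorescence (340/450 nm) read at 0 and 15 min.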
# [5] = biological target: Luciferin 4-monooxygenase (Photinus pyralis) (UniProt P08659); assay: Primary firefly luciferase (FLuc) qHTS assay for identification of artifact compounds. (AID 1845220); note: nearly all actives have a fitted effect of over 60% in size; note: potency is the fitted concentration of half-maximal effect
# Procedure, shortened: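 D-luciferin and ATP (10 uM each, final) in Tris acetate buffer pH 7.6 were incubated with compounds for 15 min at room temperature. The reaction was started with 10 nM Photinus pyralis luciferase and luminescence read after 5 min. Percent inhibition was fitted to a 4-parameter Hill equation.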
# [6] = Primary fluorescence-based thiol-reactive (MSTI) qHTS assay for identification of artifact compounds. (AID 1845221); note: nearly all actives have a fitted effect of over 65% in size; note: potency is the fitted concentration of half-maximal effect
# Procedure, shortened: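 Curve-fitted percent inhibition (4-parameter Hill) derived from fluorescence, Ex 525/Em 598 nm, scaled with Acetyl-MSTI and MSTI; 1 h incubation at room temperature.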
# [7] = test system: Nanoluciferase (engineered Oplophorus gracilirostris luciferase); assay: Primary Nanoluciferase (NLuc) qHTS assay for identification of artifact compounds. (AID 1845222)
# Procedure, shortened: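 Diluted conditioned medium from NLuc-expressing S16 cells treated with compounds for 15 min at room temperature, then Nano-Glo substrate added; luminescence read after 5 min. Percent inhibition versus no-enzyme and DMSO controls fitted to 4-parameter Hill equation.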
# [8] = Primary redox qHTS assay for identification of artifact compounds. (AID 1845223)
# Procedure, shortened: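 Amplex Red (25 uM) and HRP (250 mU/mL) in HBSS, with compounds for 15 min, then 250 uM DTT for 30 min, room temperature, dark. Fluorescence 525/598 nm read; normalized to DMSO and 10 uM DA3003; Hill fit.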
# [9] = biological target: Catechol O-methyltransferase (Homo sapiens) (UniProt P21964); assay: Confirmatory Screen for Target Class Profiling of Small Molecule Inhibitors of Methyltransferases (AID 1745852; calls by dose curve; note: potency is the fitted concentration of half-maximal effect); settings: MTase-Glo luminescence, SAH detection, recombinant enzyme; measured here: COMT max response; stronger effect = lower value
# [10] = biological target: Guanidinoacetate N-methyltransferase (Homo sapiens) (UniProt Q14353); assay: as above; settings: activity change, negative = inhibition: at 57.3 µM (top of the series) unless noted
# [11] = biological target: Nicotinamide N-methyltransferase (Homo sapiens) (UniProt P40261); assay: as above; settings: MTase-Glo luminescence, SAH detection, recombinant enzyme; measured here: NNMT max response; stronger effect = lower value
# [12] = biological target: Phenylethanolamine N-methyltransferase (Homo sapiens) (UniProt P11086); assay: as above; settings: MTase-Glo luminescence, SAH detection, recombinant enzyme; measured here: PNMT max response; stronger effect = lower value
# Chain of Phenylethanolamine N-methyltransferase (Homo sapiens) (P11086 whole entry, looked up): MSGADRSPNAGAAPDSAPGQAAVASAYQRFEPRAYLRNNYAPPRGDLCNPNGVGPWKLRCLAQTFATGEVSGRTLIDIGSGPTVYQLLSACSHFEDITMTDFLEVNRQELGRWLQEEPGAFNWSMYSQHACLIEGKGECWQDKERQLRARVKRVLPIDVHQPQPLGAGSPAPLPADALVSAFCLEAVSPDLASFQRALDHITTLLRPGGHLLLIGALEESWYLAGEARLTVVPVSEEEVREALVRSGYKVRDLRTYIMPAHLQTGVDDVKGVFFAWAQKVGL
# Chain of Glutathione peroxidase 1 (Homo sapiens) (P07203 whole entry, looked up): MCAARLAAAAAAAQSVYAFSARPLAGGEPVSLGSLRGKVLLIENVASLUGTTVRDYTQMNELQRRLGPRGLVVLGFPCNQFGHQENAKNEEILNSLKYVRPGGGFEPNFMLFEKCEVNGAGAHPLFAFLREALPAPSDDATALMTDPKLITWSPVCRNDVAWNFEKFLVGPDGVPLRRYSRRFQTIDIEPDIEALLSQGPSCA
# Chain of Nicotinamide N-methyltransferase (Homo sapiens) (P40261 whole entry, looked up): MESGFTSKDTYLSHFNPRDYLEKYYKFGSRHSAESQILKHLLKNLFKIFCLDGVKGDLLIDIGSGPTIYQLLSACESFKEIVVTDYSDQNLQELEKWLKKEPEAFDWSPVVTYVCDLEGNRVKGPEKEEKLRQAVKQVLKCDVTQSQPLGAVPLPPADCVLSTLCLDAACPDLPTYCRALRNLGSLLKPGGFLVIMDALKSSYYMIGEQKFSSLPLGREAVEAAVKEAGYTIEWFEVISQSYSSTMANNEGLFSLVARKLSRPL
# Chain of Phospholipid hydroperoxide glutathione peroxidase GPX4 (Homo sapiens) (P36969 whole entry, looked up): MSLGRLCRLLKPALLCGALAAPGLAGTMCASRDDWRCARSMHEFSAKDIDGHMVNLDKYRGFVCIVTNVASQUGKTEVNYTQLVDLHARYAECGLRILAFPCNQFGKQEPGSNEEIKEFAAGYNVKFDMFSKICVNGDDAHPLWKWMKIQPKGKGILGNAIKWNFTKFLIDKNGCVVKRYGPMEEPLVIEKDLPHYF
# Chain of Catechol O-methyltransferase (Homo sapiens) (P21964 whole entry, looked up): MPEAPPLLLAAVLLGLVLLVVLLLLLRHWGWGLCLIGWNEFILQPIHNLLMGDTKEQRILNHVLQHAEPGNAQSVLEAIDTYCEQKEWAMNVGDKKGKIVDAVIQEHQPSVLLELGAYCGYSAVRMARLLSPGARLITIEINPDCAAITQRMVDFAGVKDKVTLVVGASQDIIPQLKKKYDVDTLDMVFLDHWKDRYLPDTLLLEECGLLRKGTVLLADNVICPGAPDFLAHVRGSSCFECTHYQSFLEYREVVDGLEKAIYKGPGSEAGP
Structure (SMILES),outcome [1],Potency [2],Potency [3],Potency [4],Potency [5],Potency [6],Potency [7],Potency [8],activity [9] [%],"activity change, negative = inhibition [10] [%]",activity [11] [%],activity [12] [%],Potency [10]
CCCc1ccc(OCC(=O)N(Cc2nc(-c3cccnc3)no2)C(C)C)cc1,inactive,inactive,inactive,inactive,inactive,inactive,inactive,inactive,,,,,
O=C(Nc1ncc([N+](=O)[O-])s1)c1ccccc1O,inactive,,inactive,,0.849 µM (active),2.38 µM (active),,inactive,,,,,
COc1cc2c(cc1OC)CN(C(=O)/C=C/c1c(-c3ccccc3)n(C)c3ncccc13)CC2,,,,inactive,inactive,inactive,inactive,,-6.33,-4.03,-30.5,-5.99,
COC1CCN(C(=O)c2cc(Cc3n[nH]c(=O)c4ccccc34)ccc2F)CC1,inactive,,inactive,inactive,inactive,inactive,inactive,inactive,,,,,
O=c1[nH]c([C@@H]2CCCN2)nc2c1oc1ccc(Cl)cc12,inactive,,inactive,inactive,inactive,inactive,inactive,inactive,,,,,
Cn1nc(C(C)(C)C)cc1C(=O)N[C@@H](Cc1cccc(Cl)c1)C(=O)NCC#N,inactive,inactive,inactive,,inactive,inactive,inactive,inactive,,,,,
CC(C)(CNC(=O)c1cccc(-c2noc(C(F)(F)F)n2)c1)c1coc(-c2ccccc2)n1,inactive,,inactive,inactive,inactive,inactive,inactive,inactive,,,,,
COc1ccc(NC(=O)c2ccc(C(=N)N(C)C)cc2)c(C(=O)Nc2ccc(Cl)cn2)c1,inactive,,inactive,inactive,inactive,inactive,inactive,inactive,,,,,
Cc1onc(-c2ccccc2)c1C(=O)N1CCN(c2ccc([N+](=O)[O-])cc2Cl)CC1,inactive,,inactive,inactive,inactive,,inactive,inactive,,,,,
CCC[C@@]1(CCc2ccccc2)CC(O)=C([C@H](CC)c2cccc(NS(=O)(=O)c3ccc(C(F)(F)F)cn3)c2)C(=O)O1,inactive,,inactive,inactive and 6.31 µM (active),inactive,inactive,inactive,,,,,,
COc1cc(C[C@H]2C(=O)OC[C@@H]2Cc2ccc(OC)c(OC)c2)ccc1O,inactive,,inactive,inactive,inactive,inactive,inactive,inactive,,,,,
O=C(Nc1cc(C(F)(F)F)ccc1N1CCCCC1)c1ccncc1,inactive,inactive,inactive,inactive,inactive,inactive,inactive,inactive,,,,,
NC(N)=NC(=O)c1cnn(-c2cccc3ncccc23)c1C1CC1,,,,inactive,inactive,inactive,inactive,inactive,-9.86,-8.74,-53.6,-5.56,
O=C(NCC1(c2nc(-c3ccccc3)cs2)CCOCC1)c1cccc(-c2noc(C(F)(F)F)n2)c1,inactive,,inactive,inactive,inactive,inactive,inactive,inactive,,,,,
CCCCCCCOc1cc2c(cc1/C(C)=C/c1ccc(C(=O)O)cc1)C(C)(C)CCS2(=O)=O,,,,inactive,inactive,inactive,inactive,inactive,-11.5,,-71.1,-11.4,27.1 µM (active)
CCC[C@H](N[C@H]1CCc2cc(F)cc(F)c2C1)C(=O)Nc1cn(C(C)(C)CNCC(C)(C)C)cn1,inactive,inactive,inactive,inactive,inactive,inactive,,inactive,,,,,
Cc1cnc(-c2ccccc2C(C)C)nc1NCc1ccc(-n2ccnn2)cc1,inactive,,inactive,inactive,inactive,inactive,,inactive,,,,,
